Compounds with a hit are over-represented: about 4% of the library has one in this group of screens.
KKLEB tox – cytotoxicity in KKLEB CF airway cells, primary screen, cytotoxicity control for CF NF-kB inhibitor project, cell-based, uHTS, fluorescence assay plates | activity change (cytotoxicity), % at 5 µM | KKLEB CF airway cells viability, ATPlite luminescence, overnight; hits give low values; cells stimulated with P. aeruginosa culture filtrate | AID 602141, 2011 | hit rate 0.36% among 360,000;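 active = corrected activity change at or below -50% at 5 µM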
CF NFkB inh – inhibitors of PAF-induced NF-kB signaling, primary screen, cell-based, GFP fluorescence, uHTS. hit rate 0.86% among 360,000. inhibition, % at 5 µM. KKLEB NF-kB-GFP reporter, GFP fluorescence overnight. AID 588850, 2011;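 active = at least 50% inhibition at 5 µM, scaled per plate between neutral and stimulator controls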;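 note: PAF is a Pseudomonas aeruginosa culture filtrate used as stimulus; plate controls were PAF-stimulated DMSO wells for no effect and unstimulated DMSO wells for full effect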
HIF-2a inh – HIF-2a reporter inhibitors, primary screen, luminescence, 786-0 RCC cells; 786-0 RCC cells HIF-2a reporter, luciferase luminescence, overnight; inhibition, % at 18.8 µM; hit rate 0.72% among 360,000;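 active = inhibition of the luminescence signal of 40% or more relative to plate controls, in a single-dose primary screen at 18.75 µM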
TWEAK Fn14 block – inhibitors of TWEAK-Fn14 signaling, primary screen, luciferase reporter cells, uHTS; TWEAK-stimulated Fn14 reporter cells, luciferase luminescence, 8 h; hit rate 2% among 360,000; inhibition, % at 10 µM; in the data active = inhibition above about 50%
Peg3 promoter – Peg3 promoter-driven luciferase inhibitors, primary screen, cell-based, HeLa, luciferase luminescence | hit rate 1.7% among 360,000 | HeLa PEG-Prom luciferase reporter, overnight | AID 588405, 2011 | inhibition, % at 20 µM;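 active = inhibition of at least 50% at 20 µM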
TROY NFkB inh – inhibitors of TROY-driven NF-kB signaling, primary screen, Q293 LMP1-TROYcd cells, NF-kB luciferase, uHTS; Q293 LMP1-TROYcd NF-kB luciferase reporter, 4 h; inhibition, % at 10 µM; hit rate 0.98% among 360,000;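 active = compounds whose plate-normalised and pattern-corrected inhibition of the luciferase reporter signal at the single screening dose is 50% or more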
Mdm2 MdmX conf – retested Mdm2-MdmX interaction blockers, confirmation, cell-based, luminescence, single concentration, set 2. SaOS-2 split-luciferase Mdm2/MdmX complementation. AID 504601, 2011. hit rate 99% among 740. shares compounds with HIF-2a inh. inhibition, % at 8 µM;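 active = mean inhibition of the luminescence signal across two replicates at or above 26 percent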
Target sequence (O15151 whole entry, looked up): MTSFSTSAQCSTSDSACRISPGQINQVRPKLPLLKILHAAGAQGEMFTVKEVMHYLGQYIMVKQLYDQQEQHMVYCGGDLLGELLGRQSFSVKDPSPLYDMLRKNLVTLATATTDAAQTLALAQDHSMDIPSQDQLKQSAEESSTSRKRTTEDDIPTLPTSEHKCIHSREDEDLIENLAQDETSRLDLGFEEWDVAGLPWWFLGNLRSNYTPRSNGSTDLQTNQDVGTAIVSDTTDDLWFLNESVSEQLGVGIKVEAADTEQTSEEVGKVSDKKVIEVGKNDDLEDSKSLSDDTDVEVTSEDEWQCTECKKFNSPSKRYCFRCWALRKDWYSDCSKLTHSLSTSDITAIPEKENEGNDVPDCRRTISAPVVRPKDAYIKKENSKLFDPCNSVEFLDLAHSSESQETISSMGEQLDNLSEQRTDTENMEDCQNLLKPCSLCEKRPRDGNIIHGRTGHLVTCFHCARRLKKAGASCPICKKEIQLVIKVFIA
Target sequence (Q00987 whole entry, looked up): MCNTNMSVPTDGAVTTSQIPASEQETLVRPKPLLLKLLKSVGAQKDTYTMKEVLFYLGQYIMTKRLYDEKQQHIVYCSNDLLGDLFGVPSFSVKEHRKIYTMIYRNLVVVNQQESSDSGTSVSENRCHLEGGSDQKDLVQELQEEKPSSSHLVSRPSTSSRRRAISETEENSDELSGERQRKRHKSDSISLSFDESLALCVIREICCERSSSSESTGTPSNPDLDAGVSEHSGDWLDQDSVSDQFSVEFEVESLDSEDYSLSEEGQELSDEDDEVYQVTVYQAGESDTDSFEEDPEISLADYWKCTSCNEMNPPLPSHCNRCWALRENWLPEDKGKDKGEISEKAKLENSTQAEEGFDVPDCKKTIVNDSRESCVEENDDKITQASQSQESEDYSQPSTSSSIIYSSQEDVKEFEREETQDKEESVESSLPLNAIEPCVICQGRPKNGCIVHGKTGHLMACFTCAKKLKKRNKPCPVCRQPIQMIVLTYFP
HIF-2a conf – HIF-2a reporter inhibitor retest, confirmation, luminescence, 786-0 RCC cells. shares compounds with HIF-2a inh. HIF-2a luciferase reporter luminescence, overnight. inhibition, % at 18.8 µM. hit rate 56% among 1,800;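 active = mean inhibition across four replicates of at least 40 percent at the single tested concentration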
HIF-1a cs – HIF-1a luciferase reporter signal reduction – MiaPaCa-2 cells, single concentration, counter-screen for HIF-2a inhibitor project, confirmation. shares compounds with HIF-2a inh. MiaPaCa-2 HIF-1a luciferase reporter, desferoxamine, overnight. inhibition, % at 18.8 µM. hit rate 72% among 1,800. AID 651589, 2012;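 active = mean inhibition of the reporter signal across four replicates at the single tested dose of 50% or more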
Starred values were filed as active, the others as inactive; · = no result given.

SMILES	KKLEB tox	CF NFkB inh	HIF-2a inh	TWEAK Fn14 block	Peg3 promoter	TROY NFkB inh	HIF-2a conf	HIF-1a cs	others
O=C(COc1ccc2ccccc2c1)N1c2ccccc2Sc2ccccc21	4.9	15.9	5.8	-4.2	19.8	10.5	·	·
Cc1ccc(/C=C/C(O)=C2/C(=O)N(C)C3(C)CC2c2ccccc2O3)cc1 (stereo not drawn)	-3.3	14.7	83.3*	51.2*	39.1	1.6	37.0	96.8*
CN1CCN(C(=O)c2cc3c(c(-c4cccc(-c5cc6ccccc6o5)c4)n2)[C@H](CCO)N(S(=O)C(C)(C)C)C3)CC1 (stereo partly drawn)	-2.4	-4.5	-30.1	-15.7	23.4	-46.9	·	·
CCCSc1nnc(N)s1	7.0	1.1	3.0	6.1	-13.7	-19.6	·	·
Cc1ccc(NS(=O)(=O)c2cccc3cccnc23)c(Cl)c1	-11.4	-0.9	5.9	-0.7	17.2	-0.5	·	·
CC1CCC(C(C)C)C(OC(=O)Cn2c(-c3ccc(F)cc3)[n+](C)c3ccccc32)C1 (stereo not drawn)	-53.9*	49.5	-5.8	44.6	62.1*	31.1	·	·	Mdm2 MdmX conf=99.5*
CC(C)Nc1ccc(Nc2ccnc3cc4ccccc4cc23)cc1	-21.1	-179.1	55.3*	-10.7	108.1*	48.4	·	·	Mdm2 MdmX conf=103.0*
Cc1ccccc1CNC(=O)c1ccccc1	-4.2	-16.1	11.4	-13.7	-55.2	3.8	·	·
COC(=O)CC1CC2(C(=O)OC)c3[nH]c4ccccc4c3CCN2C1=O (stereo not drawn)	-5.1	11.8	10.2	16.0	13.0	10.2	·	·
CC[C@H](C)[C@@H](CNC)NC[C@@H](Cc1ccc(O)cc1)NCC(C)(C)C	-2.3	-35.0	3.0	-4.9	-10.6	-14.8	·	·
CCOC(=O)C(=Cc1cc(=O)c(OC)co1)C(=O)OCC	27.8	84.9*	93.7*	98.1*	105.6*	41.8	99.5*	105.8*
COc1ccc(OC)c2[nH]c(=O)c(CCNC(=O)COc3ccccc3)cc12	-0.9	-6.6	17.6	-5.7	10.6	-27.1	·	·
N#Cc1c(N)n(C2CCCCC2)c2nc3ccccc3nc12	-20.6	16.8	41.7*	37.0	39.3	71.7*	16.5	76.9*
O=C(Nc1cc(S(=O)(=O)Nc2ccccc2Cl)ccc1O)c1cc2c(s1)CCCC2	12.6	-5.2	5.5	-5.9	14.8	-4.0	·	·
N#CC(C#N)=C1C=CC=CN1/C(=C\c1ccccc1Cl)C(=O)c1ccccc1	-58.1*	80.8*	96.6*	19.8	107.8*	-4.6	87.8*	93.5*
Cc1cc(C)n(CCNC(=O)C2CCC(=O)N(CC3CCCCC3)C2)n1 (stereo not drawn)	9.7	-10.1	-8.3	-7.4	5.8	-15.8	·	·
c1ccc(CNc2nc(NCc3ccccc3)c3ccccc3n2)cc1	-19.2	-28.1	25.8	10.0	104.5*	77.7*	·	·	Mdm2 MdmX conf=103.5*
O=C(CCl)Nc1cccc(S(=O)(=O)N2CCCCCC2)c1	-40.8	-0.5	46.4*	16.7	72.5*	3.3	3.5	67.2*
Cc1ccc2nc(SCC(=O)Nc3cc(C(C)(C)C)nn3-c3ccccc3)[nH]c2c1	-16.2	4.5	19.4	0.1	24.8	27.6	·	·
COc1ccccc1-c1cc(SC)c(C#N)c(=O)o1	-44.9	27.3	41.9*	43.6	82.0*	47.0	33.2	-8.6
O=C(NCCO)c1ccc2[nH]c3ccccc3c2c1	5.7	-4.6	-46.3	-0.9	-27.6	-16.6	·	·
CCCn1c(Nc2nc3ccccc3n2C)nc2ccccc21	4.7	3.6	91.3*	-3.6	89.6*	15.8	57.7*	105.3*	Mdm2 MdmX conf=103.2*
CCOC(=O)CNC(=O)CSc1ncnc2c1cnn2Cc1ccccc1	-9.3	14.6	48.0*	1.7	-3.3	-4.5	20.4	16.0
O=C(NCc1ccco1)/C(=C\c1cccs1)NC(=O)c1cccs1	17.1	-12.7	11.5	-8.9	9.2	-45.8	·	·
COC(=O)c1cc(C(=O)c2cc(Br)ccc2O)coc1=N	-6.4	14.0	19.0	-14.0	-0.7	15.4	·	·
SMILES	KKLEB tox	CF NFkB inh	HIF-2a inh	TWEAK Fn14 block	Peg3 promoter	TROY NFkB inh	HIF-2a conf	HIF-1a cs	others
CCN(CC)c1ccc(NC(=O)CCCCC(=O)Nc2ccc(N(CC)CC)cc2)cc1	-6.3	-3.5	65.4*	1.7	11.8	2.7	66.2*	48.9
COc1ccc(C2=Nn3c(nnc3-c3ccccc3OC)SC2)cc1OC	-31.5	53.1*	43.1*	-12.2	6.2	44.5	18.4	11.0
CN(C)c1ccc(CC(=O)N2CCCC(c3cc(C(=O)Nc4ccc5c(c4)OCO5)no3)C2)cc1 (stereo not drawn)	-5.6	-20.2	-23.2	7.8	-16.6	-9.7	·	·
CC(=O)c1ccc(Nc2nc(C(N)CC(C)C)cs2)cc1 (stereo not drawn)	0.3	11.2	9.1	-14.3	4.4	8.7	·	·
Cc1cc(SC#N)cc(C)c1NC(=O)CCl	-31.2	48.7	46.4*	8.9	28.3	-21.3	54.1*	25.6
O=S(=O)(CC(CN1CCCCC1)N1CCCCC1)c1ccc2ccccc2c1 (stereo not drawn)	-59.0*	96.6*	61.8*	41.0	108.6*	-29.6	21.2	104.1*
COc1ccc(C2CC(=O)c3c([nH]c(C(=O)OC(C)C)c3C)C2)cc1OC (stereo not drawn)	1.7	-13.1	-16.6	3.6	-12.0	12.4	·	·
Cc1cc(C)c2cc3c(N)c(C(=O)Nc4c(C)[nH]c(=O)[nH]c4=O)sc3nc2c1	-0.9	2.9	69.2*	66.1*	37.7	15.5	28.0	65.7*
COc1ccc(NC(=S)N2CCc3ccccc32)cc1OC	18.3	-22.5	-138.8	-19.2	-181.6	-54.6	·	·
COc1ccc(OC)c(NC(=O)c2oc3c(c2C)C(O)CC(C)(C)C3)c1 (stereo not drawn)	-14.8	29.4	2.2	-42.9	-0.1	2.9	·	·
Cc1ccc(NC(=O)c2cc(CC(C)C)nc3ccccc23)cc1	-19.0	-16.6	17.6	-16.7	0.3	4.5	·	·	Mdm2 MdmX conf=93.7*
COc1ccc(C(C(=O)NC2CCCC2)n2c(Cc3cc(F)cc(F)c3)nc3ccccc32)cc1 (stereo not drawn)	·	·	-7.9	·	·	·	·	·

Screens as filed in PubChem.
